Measurements: PubChem BioAssay (NCATS)
Results filed as inconclusive are left out. Active and inactive are the calls of the source. Unless noted, the call rests on the fitted dose curve.

Tests used:
[1] = molecular target: Single-stranded DNA cytosine deaminase (Homo sapiens) (UniProt Q9GZX7); assay: Validation qHTS assay for inhibitors of Activation Induced Cytidine Deaminase (AID): AID signal (AID 1347429; active means well fitted curve in the direction sought with a large enough effect; an effect the other way counts as inactive or inconclusive)
Sequence of Single-stranded DNA cytosine deaminase (Homo sapiens) (Q9GZX7 whole entry, looked up): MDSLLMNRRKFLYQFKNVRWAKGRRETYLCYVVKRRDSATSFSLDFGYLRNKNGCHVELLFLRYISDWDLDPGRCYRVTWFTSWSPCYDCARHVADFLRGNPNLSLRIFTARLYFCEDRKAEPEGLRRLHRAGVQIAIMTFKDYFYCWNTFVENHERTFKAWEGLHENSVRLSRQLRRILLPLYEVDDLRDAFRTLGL
In short: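 AID and UDG were combined and compounds added at final up to 114 uM, then DJC20/DJC23 FRET substrate was added for 4 hr at room temperature. NaOH was then added for 30 min before fluorescence was read at 540/590 nm.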

[2] = Primary qHTS for inhibitors of La Crosse Virus (LACV) - induced cell death in SH-SY5Y cells (AID 1508616; active means well fitted curve in the direction sought with a large enough effect; an effect the other way counts as inactive or inconclusive;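 further: top concentration of the series differs between compounds; higher means more rescue of cells from virus-induced death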)
In short: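 Luminescent ATP readout (ATPLite 1step, 5 min room temperature) measured rescue from LACV-induced death after 6 days of infection at 0.01 MOI; normalized to infected DMSO wells and uninfected DMSO wells.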

[3] = molecular target: Calcium and integrin-binding protein 1 (Homo sapiens) (UniProt Q99828); assay: Validation qHTS for Identification of Calcium Integrin Binding protein 1 (CIB1) Competitor (AID 1508618; active means well fitted curve in the direction sought with a large enough effect; an effect the other way counts as inactive or inconclusive)
Sequence of Calcium and integrin-binding protein 1 (Homo sapiens) (Q99828 whole entry, looked up): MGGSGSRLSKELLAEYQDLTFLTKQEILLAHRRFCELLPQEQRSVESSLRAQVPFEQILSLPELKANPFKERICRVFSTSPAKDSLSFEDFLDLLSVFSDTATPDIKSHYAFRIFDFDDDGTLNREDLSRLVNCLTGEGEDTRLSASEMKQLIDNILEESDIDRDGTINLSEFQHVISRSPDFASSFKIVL
In short: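 CIB1-GST (1 uM final) incubated 15 min at room temperature with compounds (up to 114 uM), then FITC-labelled alphaIIb peptide (100 nM) added. FP read (Ex 480/Em 540) after 15 min, pH 7.4 buffer containing 5 mM CaCl2.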

[4] = Validation qHTS assay for inhibitors of Activation Induced Cytidine Deaminase (AID): UDG Counterscreen signal (AID 1347427; active means well fitted curve in the direction sought with a large enough effect; an effect the other way counts as inactive or inconclusive)
In short: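 Counterscreen read of UDG activity (2 U/mL, 4/3x) in the FRET deamination format with AID (1 uM, 4/3x), DJC20/DJC23 substrates (250 nM, 4x), 4 h at room temperature. NaOH stop, fluorescence at 560 ex/665 em.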

[5] = Primary qHTS for inhibitors of SARS-S pseudo-typed particle cell entry (AID 1479145); details: outcome: dose series up to 57.1 µM unless noted; further: nearly all actives have a fitted effect of over 45% in size
[6] = Primary qHTS for Huh7 cytotoxicity: counterscreen for inhibitors of MERS-S pseudotyped particle cell entry (AID 1479147); details: outcome: dose series up to 57.1 µM unless noted
[7] = Primary qHTS for inhibitors of MERS-S pseudo-typed particle cell entry (AID 1479149); details: outcome: dose series up to 57.1 µM unless noted; further: nearly all actives have a fitted effect of over 60% in size
[8] = Primary qHTS for Vero E6 cytotoxicity: counterscreen for inhibitors of SARS-S pseudo-typed particle cell entry (AID 1479150)
[9] = molecular target: Calcium and integrin-binding protein 1 (Homo sapiens) (UniProt Q99828); assay: Primary qHTS for Identification of Calcium Integrin Binding Protein 1 (CIB1) Competitor (AID 1508620; active means well fitted curve in the direction sought with a large enough effect; an effect the other way counts as inactive or inconclusive;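 further: GST tagged CIB1 binding a fluorescein labelled alphaIIb integrin peptide tracer; top concentration of the series differs between compounds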)
In short: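 Fluorescence polarization competition: GST-tagged CIB1 (1 uM final) preincubated with compound 15 min at room temperature, then FITC-labelled alphaIIb peptide (100 nM final) added. After 15 min at room temperature, polarization read at Ex 480/Em 540.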

Measured: Potency

O=[N+]([O-])c1cc(O)c(O)c([N+](=O)[O-])c1
inactive: [1] | [2] | [3]

COc1ccc2c(c1)/C(=C/c1cnc[nH]1)C(=O)N2
inactive: [1]

C=CCN1CC[C@]23c4c5ccc(O)c4O[C@@H]2/C(=N/N=C2\CC[C@@]4(O)C6Cc7ccc(O)c8c7[C@@]4(CCN6CC=C)[C@@H]2O8)CC[C@@]3(O)C1C5
inactive: [4] | [1]

CC(C)CCON=O
inactive: [5] | [6] | [7] | [8]

COc1cc2c(cc1OC)[C@@]13CCN4CC5=CCO[C@H]6CC(=O)N2[C@H]1[C@H]6[C@H]5C[C@H]43
inactive: [5] | [6] | [7] | [8] | [9]

CCC1C(C)=NN=C(c2ccc(OC)c(OC)c2)c2cc(OC)c(OC)cc21 (stereo unspecified)
inactive: [5] | [6] | [7] | [8]

CC[N+](C)(CC)CCOC(=O)C(O)(c1ccccc1)c1ccccc1
inactive: [5] | [6] | [7] | [8]

CC(C)(O)[C@@H]1[C@H]2OC(=O)[C@@H]1[C@]1(O)C[C@H]3O[C@]34C(=O)O[C@H]2[C@]14C
inactive: [5] | [6] | [7] | [8]

c1ccc2sc(SNC3CCCCC3)nc2c1
inactive: [5] | [6] | [7] inactive [at 114 µM] | [8]

CCCCNCC(O)c1ccc(O)cc1 (stereo unspecified)
inactive: [5] | [6] | [7] | [8]

CC(=O)O[C@H]1CC[C@H]2[C@@H]3CCC4=CC(=O)CCC4=C3C=C[C@]12C
inactive: [5] | [6] | [7] | [8]

C=CC[C@]1(O)CC[C@H]2[C@@H]3CCC4=CCCC[C@@H]4[C@H]3CC[C@@]21C
inactive: [5] inactive [at 114 µM] | [6] inactive [at 114 µM] | [7] | [8]

C[C@@H](CO)NC(=O)[C@@H]1C=C2c3cccc4[nH]cc(c34)C[C@H]2N(C)C1
inactive: [5] | [6] | [7] | [8]

Cn1sc(Cl)cc1=O
inactive: [5] | [6] | [7] | [8]
